Measured values: PubChem BioAssay AID1159580 (chemical genetic matrix, 2015)
Where “and” joins values, the source holds several entries; their conditions need not be identical. Identical values can stand only once. The whole screen tested about 5,500 compounds, of which about 2,000 (36%) were called active. Inconclusive results (about 18%) are left out. No stated cut-off is given here; in the data, active means normalized growth mostly below about 0.91 (no sharp cut-off); inconclusive means no clear call, values can overlap the other calls; inactive means mostly above about 0.92. The list shows a part of the results.

Test: chemical genetic growth profiling, strain panel (AID 1159580);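 further: tested at 20 µM; growth read once vehicle control cultures reached saturation at 30 °C; 1 = growth at the plate median or of vehicle wells; lower values mean less growth of the strain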
Conditions: S. cerevisiae deletion strains, growth OD

Measured: normalized growth

Cc1nc2ccccn2c(=O)c1CCN1CCC(C(=O)c2ccc(F)cc2)CC1
inactive: locus YAL013W, strain DEP1, active compounds read low 1.02 and 1.01 | locus YAL021C, strain ccr4, active compounds read low 1 | locus YAL026C, strain drs2, active compounds read low 1 | locus YAL030W, strain snc1, active compounds read low 0.999 | locus YAL040C, strain CLN3, active compounds read low 0.993 | locus YBL061C, strain skt5, active compounds read low 0.983 | locus YBR009C, strain hhf1, active compounds read low 0.987 | locus YBR021W, strain FUR4, active compounds read low 0.981 | locus YBR023C, strain chs3, active compounds read low 0.986 | locus YBR171W, strain sec66, active compounds read low 0.981 | locus YBR229C, strain ROT2, active compounds read low 1.02 | locus YBR231C, strain swc5, active compounds read low 0.984 | locus YBR279W, strain paf1, active compounds read low 0.977 | locus YCL011C, strain gbp2, active compounds read low 0.997 | locus YCL016C, strain dcc1, active compounds read low 0.989 | locus YCL029C, strain bik1, active compounds read low 0.999 | locus YCL061C, strain MRC1 (second series), active compounds read low 1.01 | locus YCL061C, strain MRC1, active compounds read low 1.02 | locus YCL069W, strain vba3, active compounds read low 1 | locus YCR088W, strain abp1, active compounds read low 0.982 | locus YDL005C, strain med2, active compounds read low 0.973 | locus YDL035C, strain GPR1, active compounds read low 1.02 | locus YDL040C, strain nat1, active compounds read low 1 | locus YDL074C, strain BRE1, active compounds read low 1.07 | locus YDL101C, strain DUN1, active compounds read low 1.04 | locus YDL134C, strain PPH21, active compounds read low 1.02 | locus YDL185W, strain tfp1, active compounds read low 0.992 | locus YDL192W, strain arf1, active compounds read low 0.997 | locus YDR001C, strain nth1, active compounds read low 0.986 | locus YDR069C, strain doa4, active compounds read low 0.972 | locus YDR101C, strain arx1, active compounds read low 0.979 | locus YDR137W, strain rgp1, active compounds read low 0.976 | locus YDR150W, strain NUM1, active compounds read low 1.03 and 1 | locus YDR159W, strain sac3, active compounds read low 0.977 | locus YDR162C, strain NBP2, active compounds read low 1.05 | locus YDR195W, strain ref2 0.996 | locus YDR297W, strain sur2, active compounds read low 0.98 | locus YDR318W, strain mcm21, active compounds read low 0.983 | locus YDR334W, strain swr1, active compounds read low 0.982 | locus YDR335W, strain msn5, active compounds read low 0.984 | locus YDR363W, strain ESC2, active compounds read low 1.01 | locus YDR388W, active compounds read low 0.995 | locus YDR392W, strain spt3, active compounds read low 0.988 | locus YDR502C, strain sam2, active compounds read low 1.01 | locus YEL003W, strain gim4, active compounds read low 0.997 | locus YEL037C, strain rad23, active compounds read low 0.984 | locus YEL061C, strain CIN8 (second series), active compounds read low 0.994 | locus YEL061C, strain CIN8, active compounds read low 1.01 | locus YER002W, strain NOP16, active compounds read low 0.983 | locus YER015W, strain faa2, active compounds read low 0.997 | locus YER016W, strain bim1, active compounds read low 0.985 | locus YER110C, active compounds read low 0.991 | locus YER111C, strain swi4, active compounds read low 0.973 | locus YER155C, strain BEM2 (second series), active compounds read low 1 | locus YER155C, strain BEM2, active compounds read low 1.02 | locus YER167W, strain BCK2, active compounds read low 1.01 | locus YFR010W, strain ubp6, active compounds read low 0.989 | locus YGL078C, strain dbp3, active compounds read low 0.999 | locus YGL086W, strain mad1, active compounds read low 0.996 | locus YGL167C, strain pmr1, active compounds read low 0.983 | locus YGL173C, strain kem1, active compounds read low 0.992 | locus YGL227W, strain vid30, active compounds read low 1 | locus YGL240W, strain doc1, active compounds read low 1.01 | locus YGL248W, strain PDE1, active compounds read low 1.02 | locus YGL253W, strain hxk2, active compounds read low 0.996 | locus YGR078C, strain PAC10, active compounds read low 1.04 and 1.02 | locus YGR135W, strain pre9, active compounds read low 1 | locus YGR229C, strain SMI1, active compounds read low 1.04 | locus YGR252W, strain gcn5, active compounds read low 0.945 | locus YHR013C, strain ard1, active compounds read low 0.97 | locus YHR027C, strain rpn1, active compounds read low 0.985 | locus YHR030C, strain SLT2, active compounds read low 1.02 | locus YHR079C, strain IRE1 (second series), active compounds read low 0.985 | locus YHR079C, strain IRE1, active compounds read low 1.05 | locus YHR094C, strain hxt1, active compounds read low 0.998 | locus YHR129C, strain ARP1, active compounds read low 1.02 | locus YHR142W, strain chs7, active compounds read low 0.968 | locus YHR200W, strain rpn10, active compounds read low 0.998 | locus YIL066C, strain RNR3, active compounds read low 1.03 | locus YIL073C, strain SPO22, active compounds read low 0.973 | locus YIL125W, strain kgd1, active compounds read low 1 | locus YIR030C, strain dcg1, active compounds read low 1 | locus YJL092W, strain hpr5, active compounds read low 0.987 | locus YJL095W, strain BCK1 (second series), active compounds read low 0.986 | locus YJL095W, strain BCK1, active compounds read low 1.04 and 1.01 | locus YJL115W, strain asf1, active compounds read low 0.991 | locus YJL129C, strain trk1, active compounds read low 0.987 | locus YJL134W, strain LCB3, active compounds read low 1.02 | locus YJL154C, strain vps35, active compounds read low 0.987 | locus YJL164C, strain tpk1, active compounds read low 0.993 | locus YJL166W, strain qcr8, active compounds read low 0.996 | locus YJL168C, strain set2, active compounds read low 0.99 | locus YJL187C, strain SWE1 (second series), active compounds read low 1.03 | locus YJR043C, strain POL32, active compounds read low 1 | locus YJR066W, strain TOR1, active compounds read low 0.993
